In PubChem BioAssay AID1159580 (chemical genetic matrix, 2015):
The whole screen tested about 5,500 compounds, of which about 2,000 (36%) were called active. Another 18% or so got no clear call; they are omitted. No stated cut-off is given here; in the data, active means normalized growth mostly below about 0.91 (no sharp cut-off); inconclusive means no clear call, values can overlap the other calls; inactive means mostly above about 0.92. The list shows a part of the results.

Assay: chemical genetic growth profiling, strain panel (AID 1159580);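 further: tested at 20 µM; growth read once vehicle control cultures reached saturation at 30 °C; 1 = growth at the plate median or of vehicle wells; lower values mean less growth of the strain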
Conditions: S. cerevisiae deletion strains, growth OD

Measured: normalized growth

COc1ccccc1CNCCCCCCNCCCCCCCCNCCCCCCNCc1ccccc1OC
inactive: locus YAL040C, strain CLN3, active compounds read low 1.01 | locus YCL061C, strain MRC1 (second series), active compounds read low 0.96 | locus YDR363W, strain ESC2, active compounds read low 0.906 | locus YER002W, strain NOP16, active compounds read low 1.03 | locus YNL153C, strain GIM3, active compounds read low 0.942 | locus YNL175C, strain NOP13, active compounds read low 0.992 | locus YNL197C, strain WHI3, active compounds read low 1.03 | locus YNL224C, strain SQS1, active compounds read low 1.03 | locus YOR083W, strain WHI5 (second series), active compounds read low 0.875 | locus YPL241C, strain CIN2, active compounds read low 0.96
